Where “and” joins values, the source holds several entries; their conditions need not be identical. Equal entries are not always repeated. About 83,000 compounds went through this panel and 20% of them were active in at least one assay; those are over-represented in the sample as a whole.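 Note: values are percent growth. 100 is the growth of untreated cells, values between 100 and 0 indicate rising inhibition; between -100 and 0 indicates cell death.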 A number with no mark means an inactive call. Calls of active or inactive are those of the source. Rule for the calls: active = growth percent below 10; inactive = the rest.
Experiments:
Assay in all cases: NCI-60 one-dose screen, 48 h (100 = growth as untreated, 0 = no growth, -100 = all killed)
Conditions in all cases: 10 µM unless noted
[1] = tested on: HCT-15 colon
[2] = tested on: SNB-75 CNS
[3] = tested on: SNB-19 CNS
[4] = tested on: U251 CNS
[5] = tested on: PC-3 prostate
[6] = tested on: SK-MEL-5 melanoma
[7] = tested on: LOX IMVI melanoma
[8] = tested on: SK-MEL-28 melanoma
[9] = tested on: UACC-62 melanoma

SMILES	growth [1]	growth [2]	growth [3]	growth [4]	growth [5]	growth [6]	growth [7]	growth [8]	growth [9]
CC(=O)Nc1cscc1NC(C)=O	106%	93.2%	92.6%	98.9%	103%	99.3%	98.6%	104%	–
O=P(O)(O)OC1C(OP(=O)(O)O)C(OP(=O)(O)O)C(OP(=O)(O)O)C(OP(=O)(O)O)C1OP(=O)(O)O.[Cu+2] (stereo not given)	102%	136%	106%	32.6%	105%	-56.1% (active)	69.7%	116%	79.7%
CC1=CC(=O)c2cccc(NC3=NCCO3)c21	102%	84.6%	104%	–	89.1%	98.2%	98.4%	108%	87.8%
CCNCc1ccccc1	112%	–	109%	101%	103%	108%	97.8%	96.9%	100%
CC(C)(C)OC(=O)NCCc1ccc(N)cc1	111%	87.6%	104%	103%	89.5%	99.2%	106%	112%	–
NNC(=O)Nc1ccccc1	99.8%	87.9%	102%	99.1%	93.5%	101%	98.1%	109%	94.3%
CCN(CC)C(=S)SCCO	107%	89.4%	104%	–	103%	99.7%	97%	112%	107%
O=C(Nc1ccccc1)OCC(CN1CCCCC1)OC(=O)Nc1ccccc1 (stereo not given)	84.9% and 99.5%	56.4% and 80.6%	90.9% and 92.8%	67.7% and 91.1%	75.5%	60.5% and 93.7%	76.7% and 95.2%	91.5% and 105%	80.7% and 101%
COc1ccc(/C=N/NC(N)=S)cc1	106%	87.7%	100%	96.7%	86.9%	104%	95.8%	112%	101%
COc1cc(NCCCCCNC(C)C)c2ncccc2c1	96.7% and 96.6%	84.2% and 73.7%	96.1% and 81.2%	94.8% and 85.9%	86.3% and 89.1%	98.4% and 99%	87.3% and 82.5%	98.5% and 98.7%	83.7%
